# Assay results published in publication PMC8384837, “Expanding the binding specificity for RNA recognition by a PUF domain”.
# Changes are numbered by the printed parent chain.
# Columns and labels:
# Test in all cases: yeast three-hybrid, YBZ-1, SC-Leu-His + 0.5 mM 3-AT, 4 days
# Settings in all cases: tags: N-Gal4 AD-HA kept; label: inside an RPR1-promoter hybrid RNA with tandem MS2 sites; ssRNA
# PUM1 PUF domain R6-FRL = target: T1, PUM1 PUF domain R6-FRL (Homo sapiens, UniProt Q14671 828-1176, N1043F;Y1044R;Q1047L)
# T1 sequence: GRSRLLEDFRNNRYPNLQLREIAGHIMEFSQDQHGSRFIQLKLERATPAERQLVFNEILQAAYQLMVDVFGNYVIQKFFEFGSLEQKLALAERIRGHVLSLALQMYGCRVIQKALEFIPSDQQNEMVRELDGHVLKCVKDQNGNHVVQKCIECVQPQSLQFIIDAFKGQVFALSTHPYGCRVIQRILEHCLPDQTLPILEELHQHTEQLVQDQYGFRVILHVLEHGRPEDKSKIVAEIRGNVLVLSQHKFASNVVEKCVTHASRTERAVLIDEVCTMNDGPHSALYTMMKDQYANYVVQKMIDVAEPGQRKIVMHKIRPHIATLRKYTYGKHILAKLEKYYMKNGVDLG
# Summary of the method: (§1)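 The interaction score is the log change in how often each variant appears, from input to selection. Frequencies came from PCR-amplified, Illumina-sequenced repeat regions of Pumilio-1 PUF domain libraries grown in strain YBZ-1 (LexA–MS2 coat fusion, HIS3 reporter) alongside matching RNA elements. Input plates were SC-Leu and selection plates were SC-Leu-His + 0.5 mM 3-AT, each for four days, and the log2 calculation used a pseudocount of 1 where a variant was absent.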
# PUM1 PUF domain R7-KGG = PUM1 PUF domain R7-KGG (Homo sapiens, UniProt Q14671 828-1176, S1079K;N1080G;E1083G)
# Summary of the method: as §1
# PUM1 PUF domain R1-SRR = PUM1 PUF domain R1-SRR (Homo sapiens, UniProt Q14671 828-1176, Q867R)
# Summary of the method: as §1
# PUM1 PUF domain R1-GVR = PUM1 PUF domain R1-GVR (Homo sapiens, UniProt Q14671 828-1176, S863G;R864V;Q867R)
# Summary of the method: as §1
# PUM1 PUF domain R6-SWE = target: T2, PUM1 PUF domain R6-SWE (Homo sapiens, UniProt Q14671 828-1176, N1043S;Y1044W;Q1047E)
# T2 sequence: T1 sequence with F216S, R217W, L220E
# Summary of the method: as §1
# PUM1 PUF domain R8-RCK = PUM1 PUF domain R8-RCK (Homo sapiens, UniProt Q14671 828-1176, N1122R;Y1123C;Q1126K)
# Summary of the method: as §1
# PUM1 PUF domain R4-VNA = PUM1 PUF domain R4-VNA (Homo sapiens, UniProt Q14671 828-1176, N971V;H972N;Q975A)
# Summary of the method: as §1
# PUM1 PUF domain R5-QNG = PUM1 PUF domain R5-QNG (Homo sapiens, UniProt Q14671 828-1176, C1007Q;R1008N;Q1011G)
# Summary of the method: as §1
sequence,measurement,setting,value
GGCUAGAACUAGUGGAUCCCCCGGCGCCCGGCGGCUCGAGCCCGGGUAAGUGUAAAUAGUCUGCAUGCCGCCGGGCGCCAUGCCUGCAGGUCGACUCUAGAAAACAUG,binding signal,PUM1 PUF domain R6-FRL,2.93 log2 enrichment (interaction score)
GGCUAGAACUAGUGGAUCCCCCGGCGCCCGGCGGCUCGAGCCCGGGUAAGUUUAAAUAGUCUGCAUGCCGCCGGGCGCCAUGCCUGCAGGUCGACUCUAGAAAACAUG,binding signal,PUM1 PUF domain R7-KGG,2.69 log2 enrichment (interaction score)
GGCUAGAACUAGUGGAUCCCCCGGCGCCCGGCGGCUCGAGCCCGGGUAAGUGUAAAUUGUCUGCAUGCCGCCGGGCGCCAUGCCUGCAGGUCGACUCUAGAAAACAUG,binding signal,PUM1 PUF domain R1-SRR,1.58 log2 enrichment (interaction score)
same,binding signal,PUM1 PUF domain R1-GVR,2.24 log2 enrichment (interaction score)
GGCUAGAACUAGUGGAUCCCCCGGCGCCCGGCGGCUCGAGCCCGGGUAAGUGUAAAUCGUCUGCAUGCCGCCGGGCGCCAUGCCUGCAGGUCGACUCUAGAAAACAUG,binding signal,PUM1 PUF domain R1-SRR,3.51 log2 enrichment (interaction score)
same,binding signal,PUM1 PUF domain R1-GVR,3.35 log2 enrichment (interaction score)
GGCUAGAACUAGUGGAUCCCCCGGCGCCCGGCGGCUCGAGCCCGGGUAAGUGGAAAUAGUCUGCAUGCCGCCGGGCGCCAUGCCUGCAGGUCGACUCUAGAAAACAUG,binding signal,PUM1 PUF domain R6-SWE,4.47 log2 enrichment (interaction score)
GGCUAGAACUAGUGGAUCCCCCGGCGCCCGGCGGCUCGAGCCCGGGUAAGUGAAAAUAGUCUGCAUGCCGCCGGGCGCCAUGCCUGCAGGUCGACUCUAGAAAACAUG,binding signal,PUM1 PUF domain R6-SWE,4.09 log2 enrichment (interaction score)
GGCUAGAACUAGUGGAUCCCCCGGCGCCCGGCGGCUCGAGCCCGGGUAAGCGUAAAUAGUCUGCAUGCCGCCGGGCGCCAUGCCUGCAGGUCGACUCUAGAAAACAUG,binding signal,PUM1 PUF domain R8-RCK,2.23 log2 enrichment (interaction score)
GGCUAGAACUAGUGGAUCCCCCGGCGCCCGGCGGCUCGAGCCCGGGUAAGUGUAUAUAGUCUGCAUGCCGCCGGGCGCCAUGCCUGCAGGUCGACUCUAGAAAACAUG,binding signal,PUM1 PUF domain R4-VNA,3.11 log2 enrichment (interaction score)
GGCUAGAACUAGUGGAUCCCCCGGCGCCCGGCGGCUCGAGCCCGGGUAAGUGUACAUAGUCUGCAUGCCGCCGGGCGCCAUGCCUGCAGGUCGACUCUAGAAAACAUG,binding signal,PUM1 PUF domain R4-VNA,1.65 log2 enrichment (interaction score)
GGCUAGAACUAGUGGAUCCCCCGGCGCCCGGCGGCUCGAGCCCGGGUAAGUGUUAAUAGUCUGCAUGCCGCCGGGCGCCAUGCCUGCAGGUCGACUCUAGAAAACAUG,binding signal,PUM1 PUF domain R5-QNG,2.88 log2 enrichment (interaction score)
